Measurements from PubChem BioAssay (NCI).
This is part of a sample that, as a whole, favours compounds with a hit. Of some 79,000 tested, about 15% had one in any assay. Rule as the data show it: active = growth inhibition above about 70%; inactive = the rest.

What was measured:
[1] = NCI Yeast Anticancer Drug Screen. Data for the rad50 strain (AID 155);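 also: 0% = growth of vehicle-only cultures of the same strain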; conditions: S. cerevisiae rad50 strain growth inhibition; at 50.0 µM; hits give high values
Procedure, shortened: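 Readout: growth inhibition relative to vehicle-treated cultures. Compound exposure was carried out in a genetically defined yeast strain deficient in DNA damage repair.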

[2] = NCI Yeast Anticancer Drug Screen. Data for the mec2-1 strain (AID 157); conditions: S. cerevisiae mec2-1 strain, at 50.0 µM, hits give high values
Procedure, shortened: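 Vehicle-treated cultures served as reference for growth inhibition of compound-exposed mec2-1 yeast.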

[3] = NCI Yeast Anticancer Drug Screen. Data for the sgs1 mgt1 strain (AID 161);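 also: 0% = growth of cultures given vehicle only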; conditions: S. cerevisiae sgs1 mgt1 strain, at 50.0 µM, hits give high values
Procedure, shortened: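 Mutant yeast exposed to compound; growth scored against vehicle-only wells.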

[4] = NCI Yeast Anticancer Drug Screen. Data for the cln2 rad14 strain (AID 165);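 also: 0% = growth equal to vehicle treated cultures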; conditions: S. cerevisiae cln2 rad14 strain, at 50.0 µM, hits give high values
Procedure, shortened: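 Each compound was tested on cln2 rad14 yeast. Inhibition of growth was calculated against vehicle-exposed controls.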

[5] = NCI Yeast Anticancer Drug Screen. Data for the bub3 strain (AID 167); conditions: S. cerevisiae bub3 mutant strain, at 50.0 µM, hits give high values
Procedure, shortened: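 Readout: yeast growth inhibition, expressed relative to vehicle-only wells. The test organism is a mutant strain from a panel with lesions in DNA repair or checkpoint genes.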

[6] = NCI Yeast Anticancer Drug Screen. Data for the mlh1 rad18 strain (AID 175); conditions: S. cerevisiae mlh1 rad18 strain growth inhibition; at 50.0 µM; hits give high values
Procedure, shortened: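 Vehicle-treated cultures served as the reference for growth inhibition in a yeast strain carrying DNA damage repair alterations exposed to each compound.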

Measured: growth inhibition

COc1cc2oc3cc(=O)cc4oc(-c5ccccc5)cc(c2c2c1CCC(c1ccccc1)O2)c43 (stereo unspecified)
inactive: [1] 6.75% | [2] 7.9% | [3] -17.4% | [4] 3.6% | [5] -8.7% | [6] -10.2%

N#Cc1c(N)nc(N)nc1Nc1ccc(Cl)cc1
inactive: [1] 13.6% | [2] -8.7% | [3] 9.25% | [4] 26.9% | [5] -5.8% | [6] 25.6%

Cc1c(C(=O)CC2OC(=O)C(Cl)=C2Cl)c2ccccc2n1C(=O)Nc1ccc(Cl)cc1 (stereo unspecified)
inactive: [1] 15.8% | [2] -6.75% | [3] 11.1% | [4] -32.4% | [5] 5.05% | [6] 5.3%

O=C(/C=N/O)Nc1ccccc1
inactive: [1] 10.8% | [2] 7.25% | [3] -0.15% | [4] 7.9% | [5] 7.25% | [6] -9.35%

COC(=O)CCC(=O)NCC(=O)OCc1ccccc1
inactive: [1] 0.55% | [2] -1.85% | [3] -13.9% | [4] 3.05% | [5] -11.8% | [6] 19.2%

C[N+](C)(C)CCOC(=O)C(c1ccccc1)C1(O)CCCC1 (stereo unspecified)
inactive: [1] 33.6% | [2] -16.1% | [3] 12.7% | [4] -24.4% | [5] -1.7% | [6] 22.3%

ClC(Cl)=C(c1ccccc1)c1ccccc1
inactive: [1] 30.2% | [2] 22.4% | [3] 36.5% | [4] 7.15% | [5] -4.45% | [6] 16.9%

COc1ccc(CCl)c(C)c1OC
inactive: [1] 32.7% | [2] 5.75% | [3] 18.9% | [4] 2.75% | [5] 16.1% | [6] -10.7%

S=C(Nc1ccccc1)Nc1ccccc1S
inactive: [1] -15.4% | [2] -19.8% | [3] 6.75% | [4] -20.4% | [5] 14.7% | [6] -18.9%

O=C1CCc2c(Cl)sc(Cl)c21
inactive: [1] 20.1% | [2] 5.5% | [3] 13.8% | [4] -32.2% | [5] 4.1% | [6] 9.95%

CCOC(=O)/C(=C\c1ccccc1)NC(=O)c1ccccc1
inactive: [1] 5.4% | [2] -2.75% | [3] -2.35% | [4] 7.3% | [5] 20% | [6] 4.85%

Cc1nc(N)nc(-c2ccccc2)c1N=Nc1cc(Cl)cc(Cl)c1
inactive: [1] 5.95% | [2] -8.3% | [3] -3.65% | [4] -6.45% | [5] -5.15% | [6] 7.45%

CN1C(=S)CSc2ccccc21
inactive: [1] -8.5% | [2] -4% | [3] -11.3% | [4] 26% | [5] -9.75% | [6] 1.85%

COC(=O)/C(=C\c1ccc(N(CCC#N)CCC#N)cc1)NC(=O)c1cc([N+](=O)[O-])ccc1Cl
inactive: [1] -0.55% | [2] -3.65% | [3] -16.1% | [4] 5.65% | [5] -21.6% | [6] -3.4%

COC(=O)c1cc(C(=O)OC)c(C/C(=N/NC(N)=S)C(=O)Nc2ccc(Cl)c(Cl)c2)nc1C/C(=N/NC(N)=S)C(=O)Nc1ccc(Cl)c(Cl)c1
inactive: [1] 28.4% | [2] 14.9% | [3] 7.1% | [4] 34.2% | [5] 32.7% | [6] 44%

O=C(NN1C(=O)CS(=O)(=O)C1c1ccccc1F)c1ccncc1 (stereo unspecified)
inactive: [1] -8% | [2] -4.4% | [3] 8.3% | [4] -9.35% | [5] -0.1% | [6] 7.75%

CCCCCCCC(=O)CC(C)C
inactive: [1] 12.1% | [2] -11.7% | [3] 0.6% | [4] -2.5% | [5] -21.4% | [6] 6.65%

CCn1c2ccc(N(C)C)cc2c2cc(N(C)C)ccc21
inactive: [1] -25.4% | [2] -38.5% | [3] -24.1% | [4] -38.8% | [5] -18.5% | [6] -52.4%

CCCCC(CC)C1OCC(O)CO1 (stereo unspecified)
inactive: [1] 8.8% | [2] 3.3% | [3] 2.55% | [4] 5.1% | [5] -13.2% | [6] -14.3%

Cc1c(C(=O)/C=C/c2ccc(N(C)C)cc2)c(=O)n(-c2ccccc2)n1C
inactive: [1] -7% | [2] -45.1% | [3] -36.1% | [4] -8.85% | [5] -29.7% | [6] -20.1%

COc1ccc(Cc2cc(OC)c(OC)c(OC)c2)cc1
inactive: [1] 13.2% | [2] -0.3% | [3] 7.7% | [4] 0% | [5] 31.8% | [6] -27.6%

O=C(O)c1c2c(nc3ccccc13)Cc1ccccc1-2
inactive: [1] 1% | [2] -0.75% | [3] 10.1% | [4] -0.2% | [5] 17.3% | [6] -39.8%

CC1OC(c2ccccc2Cl)OC1C (stereo unspecified)
inactive: [1] 1% | [2] -2.75% | [3] -9.7% | [4] -8.5% | [5] -3.05% | [6] -11.7%

Nc1ccc(C2SCC(=O)N2NS(=O)(=O)c2cccc(C(=O)O)c2)cc1 (stereo unspecified)
inactive: [1] -21.3% | [2] -24.1% | [3] 6.8% | [4] 0.8% | [5] -46.2% | [6] -54.5%

CCCc1nc(NC#N)nc(C(=O)NC23CC4CC(CC(C4)C2)C3)c1C
inactive: [1] -8.2% | [2] -13.2% | [3] 7.4% | [4] 8.4% | [5] -7.2% | [6] -9.35%

O=S1(=O)OCOS(=O)(=O)OCO1
inactive: [1] -24.9% | [2] -28.6% | [3] -14.2% | [4] -4.8% | [5] -13.8% | [6] -19.9%

CC(=O)NC1CCC(Cc2ccccc2)CC1 (stereo unspecified)
inactive: [1] 6.2% | [2] -7.65% | [3] -11.3% | [4] -93.3% | [5] -22.3% | [6] -3.9%

Cc1ccnc(NC(NC(=O)c2ccccc2)(C(F)(F)F)C(F)(F)F)c1
inactive: [1] 4.75% | [2] 3.5% | [3] 12.8% | [4] 23.2% | [5] -8.05% | [6] -39.5%

O=C(c1ccccc1)C1(Br)CCCCC1
inactive: [1] -2.1% | [2] 11.7% | [3] 19.8% | [4] -8.8% | [5] 15% | [6] 15.9%

CN(C)c1ncnc2c1cnn2-c1ccccc1
inactive: [1] -4.45% | [2] -4.35% | [3] 0.2% | [4] -40.8% | [5] -0.25% | [6] -3.15%

C1CSCC2(COC2)CS1
inactive: [1] 13% | [2] 13.6% | [3] -9.65% | [4] 5% | [5] -1.55% | [6] 14.2%

COc1ccc(OC)c2cc(C3(C)SCCCS3)ccc12
inactive: [1] -9% | [2] 9.35% | [3] 19.2% | [4] 15.3% | [5] 13.2% | [6] -12.2%

Cc1c(C)c(C)c(CN2CCC(C)CC2)c(C)c1C
inactive: [1] -2.55% | [2] 9.85% | [3] -14.9% | [4] -17.6% | [5] 3.45% | [6] -9.1%

CCC(=O)NN(C(C)=O)c1ccccc1
inactive: [1] 10.3% | [2] -21.4% | [3] 6.4% | [4] -16.2% | [5] 8.8% | [6] 18.9%

c1ccc(B2O[C@H]3CCCC[C@@H]3O2)cc1
inactive: [1] 2.15% | [2] 13.9% | [3] -1.3% | [4] 12.8% | [5] 1.25% | [6] 21.4%

CCOC(=O)c1cccc(C(=O)OCC)n1
inactive: [1] 4.75% | [2] -2.35% | [3] 11.8% | [4] -1.65% | [5] 18.7% | [6] -14.6%

O=C(CC(=O)N1N=C(N(c2ccccc2)c2ccccc2)CC1c1ccccc1)Nc1ccccc1 (stereo unspecified)
inactive: [1] 17.1% | [2] 6.4% | [3] -2.1% | [4] 8.3% | [5] -0.35% | [6] 0.1%

Cc1c(O)cc(O)c(C)c1C
inactive: [1] -0.3% | [2] -23.3% | [3] -8.6% | [4] -2% | [5] 9.8% | [6] -8.65%

CC(C)(C)CC(C)(C)N1CNC(=S)NC1
inactive: [1] 19% | [2] -1.95% | [3] 18.3% | [4] 10.8% | [5] 21.8% | [6] 16.8%

Cc1cc(Br)ccc1NC1=CC(=O)C(=O)c2ccccc21
inactive: [1] 9.95% | [2] 19.6% | [3] -3.4% | [4] 11.3% | [5] 13.2% | [6] 32.1%

COc1cc2c3c(c1)nc(C)n3C(=O)C(c1ccccc1)S2 (stereo unspecified)
inactive: [1] -17.6% | [2] -5.3% | [3] -26.3% | [4] 4.1% | [5] 21.6% | [6] -23.6%
